Laboratory results taken from paper PMC7819943, “Rice protein-binding microarrays: a tool to detect cis-acting elements near promoter regions in rice”.
In all, about 39,000 sequences were measured (“fluorescence intensity (a.u.)”: median about 4,300, highest 2% from about 39,000 on). Many of the other results were omitted from the sample, so the highest values are more common in it than they were.

Target: T1, OsSMF1 (Oryza sativa, UniProt Q6ZLB0 1-436)
T1 sequence: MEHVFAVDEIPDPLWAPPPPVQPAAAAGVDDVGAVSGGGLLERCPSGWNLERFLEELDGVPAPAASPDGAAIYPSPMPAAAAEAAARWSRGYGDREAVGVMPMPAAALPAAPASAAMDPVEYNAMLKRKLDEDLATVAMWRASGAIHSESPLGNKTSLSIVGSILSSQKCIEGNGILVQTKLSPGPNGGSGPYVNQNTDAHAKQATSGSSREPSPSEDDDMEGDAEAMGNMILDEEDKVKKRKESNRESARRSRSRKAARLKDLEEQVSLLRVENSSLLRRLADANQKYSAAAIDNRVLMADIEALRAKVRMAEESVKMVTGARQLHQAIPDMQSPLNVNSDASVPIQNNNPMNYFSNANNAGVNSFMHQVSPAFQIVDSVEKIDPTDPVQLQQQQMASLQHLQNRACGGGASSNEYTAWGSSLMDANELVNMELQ
Test: protein-binding microarray (RPBM); PBS, 2% BSA, 51.3 ng/ul salmon testes DNA, 50 uM zinc acetate, 200 nM TF, 25 C, 1 h; high values mean tight binding
Conditions: protein: recombinant; tags: N-terminal polyhistidine and DsRed monomer fusion (pET32a); chain copies: 2; label: CyDye5-dUTP incorporated in the synthesized complementary strand; 3' TTTTT single-stranded linker to array surface; dsDNA, one strand shown
In short: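 The binding signal is fluorescence intensity per feature, in arbitrary units, read on an Axon 4000B scanner. Polyhistidine- and DsRed-tagged transcription factors (N-terminal fusions) from E. coli BL21-CodonPlus were purified on Ni–NTA and applied at 200 nM for 1 h at 25 °C to a double-stranded, BSA-blocked custom Agilent array in buffer with 50 µM zinc acetate.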

Compared with “CAGGATGCCACGTCAGCGCCCTCTATCTCTTTCCCCTCCTCGGAGTCACCTAGTGCAG”, “CCACGTGTCAGCATTGCCACATCAGCTTCCTCTCTCTTTTCGGAGTCACCTAGTGCAG” is lower in binding signal: 51300 fluorescence intensity (a.u.) for the first, 24100 fluorescence intensity (a.u.) for the second.

Going from “AGGTGCAGATGCTACTACTGATCTGGAACAGTGATCTCCACGGAGTCACCTAGTGCAG” to “CCCATTGCTGTCTCTACCATGTGTCATCTTCCAATAAGCACGGAGTCACCTAGTGCAG”, the binding signal rises from 3180 fluorescence intensity (a.u.) to 4950 fluorescence intensity (a.u.).

Going from “GGCTGCGGCGCTGTCCCTCCGTCTGCGTGATCCGACAACCCGGAGTCACCTAGTGCAG” to “AACCAACCAACCACGTCGATCGCTCGCAGTCGCCGCCGCGCGGAGTCACCTAGTGCAG”, the binding signal rises from 3800 fluorescence intensity (a.u.) to 3840 fluorescence intensity (a.u.).

First: GCAGGCTGAATAAAACTGTATTGTCATCGATGATATTGGTCGGAGTCACCTAGTGCAG
Second: AAAACAAATATAGAGGAGACAGCTCATTTTATTTCCTTGACGGAGTCACCTAGTGCAG
The binding signal of the first is higher: 5020 fluorescence intensity (a.u.) for the first, 3340 fluorescence intensity (a.u.) for the second.

Compared with “ATAAGGGCCAGCATGTACGTGACAGTGCCATTCGGGCCCACGGAGTCACCTAGTGCAG”, “CTACATATCAGGTGTCCACGTCACCCTCTCTCTTTCCCCTCGGAGTCACCTAGTGCAG” is higher in binding signal: 4850 fluorescence intensity (a.u.) for the first, 37200 fluorescence intensity (a.u.) for the second.

First: AAGTCAGGGTGTCCACGTCATCACCCTCCCTCTTTCTCCTCGGAGTCACCTAGTGCAG
Second: CATGTCAGACAGTCCACGTCATCACCTTTCTCTCCCCTCTCGGAGTCACCTAGTGCAG
The binding signal of the first is higher: 55700 fluorescence intensity (a.u.) for the first, 38200 fluorescence intensity (a.u.) for the second.

Going from “TTAACTCGGTCTTCATCCTGTGTGACGCCTACGATACAACCGGAGTCACCTAGTGCAG” to “GGCTTCGGCCAGCTAGCCGCCACGTCTCCGCCGGTTTTAACGGAGTCACCTAGTGCAG”, the binding signal rises from 4380 fluorescence intensity (a.u.) to 8270 fluorescence intensity (a.u.).

Compared with “ATTTCTACCTGACGAAGTGACGATGCACTAGCCAGCTACTCGGAGTCACCTAGTGCAG”, “AGACAAATAATTCCCTTTGCCATGCCTGTCAGTTAGGGAACGGAGTCACCTAGTGCAG” is lower in binding signal: 3900 fluorescence intensity (a.u.) for the first, 3500 fluorescence intensity (a.u.) for the second.

First: CTTATTATGGTTATATGTGCAGGTATGGAGTAATAACTGACGGAGTCACCTAGTGCAG
Second: GAATAATTTATTAAATAATTTATAAATCCTGAAACGAAAACGGAGTCACCTAGTGCAG
The binding signal of the first is higher: 46400 fluorescence intensity (a.u.) for the first, 3520 fluorescence intensity (a.u.) for the second.

Going from “AAACATTATTAAATAGGTGTATGAATGACAGTCATACTTGCGGAGTCACCTAGTGCAG” to “TTGTATAACTATGTGTATATGTGTATGGTTATTAAGCAAACGGAGTCACCTAGTGCAG”, the binding signal rises from 3490 fluorescence intensity (a.u.) to 10500 fluorescence intensity (a.u.).

First: GTAAACGCATGCCTTTTCGCAAATTTGTAAAACGAAACGACGGAGTCACCTAGTGCAG
Second: TATAAAATTTCGCAATAACGACGAAAGTATTAAACGGACACGGAGTCACCTAGTGCAG
The binding signal of the first is lower: 31500 fluorescence intensity (a.u.) for the first, 56200 fluorescence intensity (a.u.) for the second.

Going from “ACTTATGATATGAAACGGAGAGAGTAGTAGATAAGATTTTCGGAGTCACCTAGTGCAG” to “TGAGATATATATTTCGTATGTATATAGAGAAATAAAGAAACGGAGTCACCTAGTGCAG”, the binding signal rises from 28400 fluorescence intensity (a.u.) to 57100 fluorescence intensity (a.u.).

Going from “TCCATGTATATTACATCATGGGGTTATGTAACATCACTGACGGAGTCACCTAGTGCAG” to “AAACTTTATGTATAGAAATAATATATATATATATATATATCGGAGTCACCTAGTGCAG”, the binding signal rises from 8280 fluorescence intensity (a.u.) to 29000 fluorescence intensity (a.u.).

First: CGACATTAAAGATTATGAATATTATGGGCAAATATAGGTCCGGAGTCACCTAGTGCAG
Second: TCATAATATTATAAATTTGGACAAAGATATATCATATCACCGGAGTCACCTAGTGCAG
The binding signal of the first is higher: 57600 fluorescence intensity (a.u.) for the first, 3150 fluorescence intensity (a.u.) for the second.

Going from “TAGGATTCAGCTCCTTCCTATTAGGGGTTCACCCGCGAGTCGGAGTCACCTAGTGCAG” to “CTATAAACTTAGTTAAACTAAAGCTGCTATTTAACTTTGACGGAGTCACCTAGTGCAG”, the binding signal falls from 13800 fluorescence intensity (a.u.) to 3280 fluorescence intensity (a.u.).

Compared with “CGAGGTTGCCCCTCCCCTCTCCTACGTGGTCGTGCCCCAACGGAGTCACCTAGTGCAG”, “ATCGGCAAACGCGTTCCACCAAAACCCTCCACGTCAGCATCGGAGTCACCTAGTGCAG” is higher in binding signal: 5410 fluorescence intensity (a.u.) for the first, 29800 fluorescence intensity (a.u.) for the second.

First: CTCTCTCTCTCTCTCTCTCTCTCTCTTGCCATTTAAAAGACGGAGTCACCTAGTGCAG
Second: TTATAATATATATAATAAATAAATGTATGTTTACTTATAGCGGAGTCACCTAGTGCAG
The binding signal of the first is lower: 4760 fluorescence intensity (a.u.) for the first, 19300 fluorescence intensity (a.u.) for the second.

First: TAAAGAAAGAAAAGACATTAATAAAGCAGCAAAGAAAAGACGGAGTCACCTAGTGCAG
Second: AGCAAACATAATTAACATATATATAATAAAGCTCAAAGAGCGGAGTCACCTAGTGCAG
The binding signal of the first is higher: 46000 fluorescence intensity (a.u.) for the first, 3780 fluorescence intensity (a.u.) for the second.

Compared with “ATAATAAACTGAGAGGAGGATAGTAATATGTACTTAGTAACGGAGTCACCTAGTGCAG”, “TTAATTAATTAACGTATGTACTCAGGAATTATATATAATACGGAGTCACCTAGTGCAG” is lower in binding signal: 48400 fluorescence intensity (a.u.) for the first, 35600 fluorescence intensity (a.u.) for the second.

First: CCTTTTCCGCTTTAAAACACCACACAGTGACACACACACCCGGAGTCACCTAGTGCAG
Second: AGAAGAGAATGGAGTGGAGCTGACATGTGGGCTCCACCATCGGAGTCACCTAGTGCAG
The binding signal of the first is higher: 5500 fluorescence intensity (a.u.) for the first, 3950 fluorescence intensity (a.u.) for the second.

Going from “GGCTCCGTCTTATCCTAACAACGCCAAGGGGCCACGTATGCGGAGTCACCTAGTGCAG” to “CAGTTGACCGCCACGTAGAACCTGTTCCTCCAGCTCACCACGGAGTCACCTAGTGCAG”, the binding signal rises from 7210 fluorescence intensity (a.u.) to 9340 fluorescence intensity (a.u.).
